Screens from PubChem.
Sm TGR block = qHTS Assay for the Inhibitors of Schistosoma Mansoni Peroxiredoxins. Schistosoma mansoni thioredoxin glutathione reductase (TGR), Q962Y6. purified TGR, DTNB reduction, TNB absorbance 405 nm. Potency, µM (doses to about 114 µM), without a hit: at the highest dose activity change, negative = inhibition, usual class: inhibitors. actives 3% (n = 360,000); further: on the % scale 0 is the no-effect control and ±100 the full control effect; nearly all actives have a fitted effect of over 60% in size
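First, TGR (20 nM dispensed) and NADPH were mixed with compound. Second, a 15 min room-temperature incubation followed. Third, further NADPH and then DTNB were added to start the reaction. Finally, TNB absorbance was monitored kinetically.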
AMA1-RON2 inh = qHTS for Inhibitors of AMA1-RON; Towards Development of Antimalarial Drug Lead: Primary Screen. Plasmodium falciparum AMA1 (3D7) - RON2 peptide interaction. AlphaScreen AMA1-biotinylated RON2 peptide binding. Potency, µM (doses to about 58.2 µM), inactives show at the top dose activity change, negative = inhibition, actives largely listed as inhibitors. actives 0.2% (n = 360,000);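 further: 0% = vehicle wells and -100% = peptide control; nearly all actives have a fitted effect of over 45% in size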
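AMA1 (3D7) with his tag at 25 nM final met compounds first, then biotinylated RON2 peptide at 25 nM; detection used donor plus acceptor beads, 10 µg/mL apiece, read by AlphaScreen after 30 min at room temperature.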
NS1 function inh = qHTS Assay for Inhibitors of Influenza NS1 Protein Function; AID 2326, 2010; actives 0.4% (n = 270,000); Potency, µM (top dose mostly 46.1 µM), for inactives: at the top dose activity, positive = more growth; calls by dose curve; further: actives are rising curves; nearly all actives have a fitted effect of over 50% in size
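OD600 was taken as the measure of yeast growth restored by compound in an NS1-expressing S. cerevisiae strain. Cells had been washed out of glucose medium and diluted 1:100 into galactose -URA medium, pH 6.0.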
Pf growth 48h = Primary qHTS for delayed death inhibitors of the malarial parasite plastid, 48 hour incubation. actives 5.9% (n = 310,000). P. falciparum luciferase growth in erythrocytes, 48 h. Potency, µM (doses to about 28.7 µM), without a hit: top-dose activity change, negative = inhibition, hits mostly inhibitors. AID 504832, 2011; further: on the % scale 0 is the no-effect control and ±100 the full control effect
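Parasite viability was followed by luminescence of a genomically integrated firefly luciferase. Cultures held 0.1% parasitemia at 2% hematocrit (final), incubated under 5% CO2 at 37 C.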
Pf growth 96h = Primary qHTS for delayed death inhibitors of the malarial parasite plastid, 96 hour incubation; P. falciparum luciferase reporter growth, 96 h; Potency, µM (highest dose often 28.7 µM), inactives show top-dose activity change, negative = inhibition, usual class: inhibitors; actives 6.9% (n = 320,000); AID 504834, 2011; further: on the % scale 0 is the no-effect control and ±100 the full control effect
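Erythrocytes infected with luciferase-expressing P. falciparum were dispensed at 2% hematocrit and 0.05% parasitemia (final), then incubated with compounds 96 hours at 37 C in 5% CO2. Luminescence after detection reagent addition reported growth.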
An asterisk follows results filed as active; ? = inconclusive; nt = not tested or not shown; [ ] = remark or other dose. Rows were chosen to be rich in hits. Some 11% of all compounds tested hit in one or more screens of this group. Unless noted, the call rests on the fitted dose curve; in most records, active means well fitted curve in the direction sought with a large enough effect; inconclusive means small, poorly fitted or top-dose-only effect, or another doubt; inactive means no such curve, though single readings can be large; an effect the other way counts as inactive or inconclusive. Potency means the concentration at half of the fitted maximal effect.

SMILES	Sm TGR block	AMA1-RON2 inh	NS1 function inh	Pf growth 48h	Pf growth 96h
Cc1ccc(S(=O)(=O)N2CCC(C(=O)Nc3ccccc3N3CCCC3)CC2)cc1C	-1.3%	-5.0%	nt	?	?
COc1ccc(N2C(=O)C(CC(=O)Nc3ccccc3)N(CCC3=CCCCC3)C2=O)cc1 (stereo not given)	-7.3%	nt	nt	nt	nt
COc1ccc(CNCC(O)(c2ccc(Cl)cc2)c2ccc(Cl)cc2)cc1	2.6%	-4.8%	-16.7%	1.17µM*	1.04µM*
O=C1C(Cl)=C(N2CCOCC2)C(=O)N1c1ccccc1Cl	-23.3%	-21.3%	5.3%	-3.0%	5.4%
Cc1ccc(S(=O)(=O)/N=C2\CN(C)C(=O)N2C)cc1	-3.1%	-12.4%	19.4%	4.9%	4.65µM*
CN(C)S(=O)(=O)c1cccc(NC(=O)COc2ccccc2C(=O)Nc2ccccc2)c1	nt	-4.6%	nt	nt	nt
CCc1ccc(NC(=O)c2nnn(Cc3cccc(C(F)(F)F)c3)c2N)cc1	-3.3%	nt	nt	nt	nt
Cc1cc(=O)oc2cc(OCC(=O)NCCCN3CCCC3=O)c(Cl)cc12	79.4µM*	0.0%	-8.6%	-4.9%	?
Cc1ccc(C(=O)N2CC=C(c3ccccc3)CC2)o1	28.2µM*	-19.6%	nt	13.1µM*	-4.7%
CC(O)c1nc2ccccc2n1CCCCOc1ccccc1 (stereo not given)	5.8%	2.2%	-9.1%	7.1%	?
O=C1N=C(N2CCCC2C(=O)O)S/C1=C\c1ccco1 (stereo not given)	7.08µM*	16.9%	-1.5%	?	-4.9%
Cc1ccc(N(CC(=O)Nc2cccc(Cl)c2)S(=O)(=O)c2cccs2)cc1	5.5%	nt	nt	nt	nt
O=C(COc1ccc(Br)cc1)Nc1ccc(C(=O)OC2CCCCC2)cc1	6.1%	nt	nt	nt	nt
O=C(Cc1coc2ccc3ccccc3c12)NCc1ccccc1	-16.8%	-11.4%	-8.5%	nt	?
CC1CCN(CC(=O)N2c3ccccc3Sc3cc4ccccc4cc32)CC1	nt	nt	-5.5%	nt	nt
CCNc1ccc(S(=O)(=O)NCCN(C)C)cc1[N+](=O)[O-]	0.2%	-2.9%	nt	4.9%	12.1%
O=C(CCSc1ccc(Cl)cc1)c1ccco1	1µM*	18.0%	6.0%	-11.2%	?
O=C(COCc1cc(-c2ccc(F)cc2)on1)Nc1cc(Cl)ccc1O	-0.3%	nt	nt	nt	nt
COc1ccc(S(=O)(=O)N2CCN(C(=O)c3ccc(C)o3)CC2)cc1	0.7%	5.5%	7.0%	?	?
CC(C)C(=O)Nc1ccc2c(c1)nc(CCN1CCCCC1)n2C	-10.2%	0.2%	2.0%	31.4%	41.2%
O=C(NCc1ccccc1F)C(=O)NCC1CCCN1S(=O)(=O)c1ccccc1 (stereo not given)	3.2%	-3.0%	nt	?	?
COc1cc(-c2nc(C(=O)NCC3CCCO3)cc3c2[nH]c2ccccc23)cc(OC)c1OC (stereo not given)	4.0%	27.2%	-10.8%	?	6.57µM*
COc1ccc(/C(C)=N\Nc2nc(-c3ccccc3)cc(=O)[nH]2)cc1	-4.9%	0.0%	3.0%	0.928µM*	0.586µM*
c1ccc(-c2ccc(CN3CCSCC3)cc2)cc1	-2.7%	-13.9%	-16.5%	262.2%	13.1µM*
CC(O)CNc1nc2c(c(=O)n(Cc3ccccc3)c(=O)n2C)n1C (stereo not given)	-1.5%	-2.5%	2.4%	nt	-20.5%
SMILES	Sm TGR block	AMA1-RON2 inh	NS1 function inh	Pf growth 48h	Pf growth 96h
O=C1N=C(N2CCOCC2)S/C1=C\c1ccc(-c2ccccc2Cl)o1	-4.6%	13.0%	6.6%	0.1%	?
O=C(O)c1ccc2c3c(cccc13)C(=O)N(c1ccccc1)C2=O	6.8%	-2.6%	1.4%	0.5%	?
COc1ccccc1Nc1nn2c(=O)c3ccc(C(=O)NC4CCC(C)CC4)cc3nc2s1 (stereo not given)	1.0%	nt	nt	nt	nt
C/C(=N/NC(=O)c1cc(-c2ccccc2)nc2c(Cl)cccc12)c1cccnc1	-19.2%	12.4%	8.7%	?	10.4µM*
COc1ccc(-n2c(=O)c3c4c(sc3n(Cc3ccccc3)c2=O)CCC4)c(OC)c1	6.2%	nt	nt	nt	nt
CCn1c(SCc2ccc(F)cc2)nnc1C1CCN(S(=O)(=O)c2ccc(OC)cc2)CC1	-7.7%	1.7%	-12.4%	11.7µM*	8.28µM*
Cc1cc(NC(=O)CSc2nnc(-c3cccc(Cl)c3)o2)no1	0.9%	0.4%	-3.2%	?	2.94µM*
CCNC(=O)CSc1nc2cc(S(=O)(=O)Nc3ccc(OC)cc3)ccc2o1	?	-9.0%	2.8%	?	-16.2%
CCN(CC)CCN(Cc1cc2ccc(C)c(C)c2[nH]c1=O)C(=S)NCc1ccco1	2.8%	1.6%	4.8%	10.4µM*	?
CCc1c(C(=O)Nc2ccccc2C(N)=O)csc1C	0.0%	-0.5%	-29.3%	33.4%	242.1%
COc1ccc(C(=O)NCCS(=O)(=O)NC(C)c2ccccc2)cc1 (stereo not given)	2.4%	-8.2%	nt	41.9%	?
COCc1cc(Sc2cccc(Cl)c2Cl)nc(-c2ccccc2)n1	17.7%	46.9%	0.5%	?	11.7µM*
CC(=O)OCC1=C(C(=O)O)N2C(=O)[C@@H](NC(=O)CSc3ccncc3)[C@H]2SC1	44.7µM*	43.1%	3.1%	?	45.0%
COC(=O)Cn1cnc2c(cnn2-c2ccc(OC)cc2)c1=O	-18.0%	-2.3%	13.3%	26.3%	0.0%
CC1(C)[C@H]2CC[C@]1(C)[C@@H](OC(=O)C[N+]1(C)CCOCC1)C2	16.0%	-15.0%	1.2%	0.0%	-17.1%
CCC(=O)NC(c1ccco1)c1cc(Br)c2cccnc2c1O (stereo not given)	35.5µM*	nt	nt	?	?
CC(=O)c1ccc(S(=O)(=O)N2CCn3cccc3C2C)cc1 (stereo not given)	35.5µM*	-5.2%	nt	14.3%	?
O=C(CN1CCCN(S(=O)(=O)c2ccc(F)cc2)CC1)Nc1cccc(F)c1	39.8µM*	-15.1%	-12.5%	-3.8%	0.0%
O=c1[nH]c2cc3c(cc2cc1C(c1nnnn1C1CCCCC1)N1CCSCC1)OCCO3 (stereo not given)	-21.1%	3.6%	-4.5%	13.1µM*	5.1%
Oc1ccccc1C1=NCCNC(C(F)(F)F)=C1	nt	18.2%	4.6%	0.6%	-3.2%
O=C(N/N=C\c1ccncc1)c1ccc(Cl)s1	4.3%	20.2%	-36.8%	9.8%	13.1µM*
